Reference: PubChem BioAssay AID1779 (Sanford-Burnham Center for Chemical Genomics, 2009)
Out of some 290,000 compounds screened, about 160 (0.055%) were called active. Rule as the data show it: active = inhibition above about 50%; inactive = the rest. Shown is part of a subset that was picked to be rich in actives.

The compounds below were run against Tyrosine-protein phosphatase non-receptor type 22 (Homo sapiens) (UniProt Q9Y2R2) (assay: PTPN22 lymphoid phosphatase activity blockers – biochemical, fluorescence intensity, uHTS (AID 1779;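 also: plate controls were vehicle with enzyme for no effect and no enzyme for full effect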)). Settings: recombinant LYP phosphatase, at 11.5 µM, hits give high values.
Chain of Tyrosine-protein phosphatase non-receptor type 22 (Homo sapiens) (Q9Y2R2 whole entry, looked up): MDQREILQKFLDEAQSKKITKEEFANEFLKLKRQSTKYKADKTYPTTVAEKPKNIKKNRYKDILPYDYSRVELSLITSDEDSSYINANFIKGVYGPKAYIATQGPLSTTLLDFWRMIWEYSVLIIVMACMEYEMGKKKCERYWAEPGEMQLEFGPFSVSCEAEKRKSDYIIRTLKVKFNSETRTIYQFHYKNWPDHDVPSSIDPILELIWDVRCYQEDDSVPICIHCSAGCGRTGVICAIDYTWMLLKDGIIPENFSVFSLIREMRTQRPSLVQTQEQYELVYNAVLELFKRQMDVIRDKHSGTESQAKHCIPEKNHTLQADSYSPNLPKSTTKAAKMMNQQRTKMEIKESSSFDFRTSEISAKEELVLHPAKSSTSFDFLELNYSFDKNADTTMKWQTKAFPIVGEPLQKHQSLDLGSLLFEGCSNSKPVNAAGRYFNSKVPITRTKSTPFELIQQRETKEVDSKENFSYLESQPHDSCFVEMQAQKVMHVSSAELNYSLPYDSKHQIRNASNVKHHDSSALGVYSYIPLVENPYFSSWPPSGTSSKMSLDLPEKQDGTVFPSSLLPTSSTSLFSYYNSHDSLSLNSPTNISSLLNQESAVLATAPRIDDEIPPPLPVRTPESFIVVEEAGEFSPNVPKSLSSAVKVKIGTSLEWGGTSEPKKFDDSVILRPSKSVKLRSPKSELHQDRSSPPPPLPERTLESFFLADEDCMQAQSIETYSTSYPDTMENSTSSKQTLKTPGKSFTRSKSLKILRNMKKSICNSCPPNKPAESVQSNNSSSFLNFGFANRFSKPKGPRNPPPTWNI
`CCOC(=O)c1cnc2c(Cl)cccc2c1NCCN1CCOCC1` was tested, and the inhibition was -9.2% (inactive).
`CC(C)n1c(C(=O)OCC(=O)NCc2ccc3c(c2)OCO3)cc2occc21` was tested, and the inhibition was 59.5% (active).
`Cc1occc1C(=O)NNS(=O)(=O)c1ccc(Cl)cc1` was tested, and the inhibition was 71.2% (active).
In the case of `COc1ccc(C(=O)N2CCN(C(=O)c3ccncc3)CC2)cc1`, the inhibition is reported as -9.1% (inactive).
With `CC(C)CNC(=O)C1CCCN(C(=O)NCc2ccccc2)C1` (stereo unspecified) the inhibition was -8.2% (inactive).
`COc1cc(=O)n(C)c2cc(N(C)C)ccc12` was tested, and the inhibition was -9.9% (inactive).
For `CC(=O)NCCc1cc2ccc(C)c(C)c2[nH]c1=O`, the inhibition was 0.4% (inactive).
For `N#CC(C(=O)NC1CCCCC1)=C1CCCCCC1`, the inhibition was 2.1% (inactive).
With `CCOc1ccc(Cl)cc1/C=N/NC(=O)c1ccccc1` the inhibition was -4.5% (inactive).
With `O=C(Nc1c(F)cccc1F)c1ccc2c(c1)CCN2S(=O)(=O)c1ccccc1` the inhibition was -8.4% (inactive).
In the case of `Cc1nn(Cc2ccc(Cl)cc2)c(C)c1NC(=O)CSc1n[nH]c(C)c1[N+](=O)[O-]`, the inhibition is reported as -3.2% (inactive).
`O=C(COc1ccc(/C=N/NC(=O)c2ccc(O)cc2)cc1)Nc1cccc([N+](=O)[O-])c1` was tested, and the inhibition was 56.7% (active).
For `Cc1cc(C)nc(NC(=O)c2cc(-c3ccc(C)s3)nc3ccccc23)c1`, the inhibition was 79.7% (active).
With `COC(=O)CNC(=O)c1ccc(C)s1` the inhibition was -7.8% (inactive).
`Cc1ccc(N2CCN(CCCCN3C(=O)C4CCCN4C3=O)CC2)cc1` (stereo unspecified) was tested, and the inhibition was 62.7% (active).
In the case of `NC(=O)C(c1cccc(Cl)c1)c1ncc(C(F)(F)F)cc1Cl` (stereo unspecified), the inhibition is reported as -10.5% (inactive).
For `COc1ccc([N+](=O)[O-])cc1NC(=S)NC(NC(=O)C(c1ccccc1)c1ccccc1)C(Cl)(Cl)Cl` (stereo unspecified), the inhibition was 8% (inactive).
In the case of `NC(=O)c1nc(-c2cccs2)nc2c1[nH]c(=O)n2-c1ccc(F)cc1`, the inhibition is reported as -3.8% (inactive).
`CCOC(=O)c1ccc(NC(=S)Nc2ccccc2)cc1` was tested, and the inhibition was -5.5% (inactive).
`CSCCC(NC(=O)c1ccccc1)C(=O)N(C)CC(=O)Nc1ccc(N2CCOCC2)cc1` (stereo unspecified) was tested, and the inhibition was -6.8% (inactive).
`COc1cc(/C=N/NC(=O)c2ccc(O)cc2)ccc1OCC(=O)Nc1cccc([N+](=O)[O-])c1` was tested, and the inhibition was -5.1% (inactive).
With `Cc1cccc(C)c1N1CCN(c2n[nH]c(N)n2)CC1` the inhibition was -8.3% (inactive).
`CCOC(=O)c1ccc2c(c1)C1C=CCC1C(C(=O)O)N2` (stereo unspecified) was tested, and the inhibition was 19.2% (inactive).
For `O=C(COC(=O)c1cc(-c2cccs2)nn1-c1ccccc1)Nc1ccc(Cl)c([N+](=O)[O-])c1`, the inhibition was 2% (inactive).
`O=C(CCN1C(=O)c2ccccc2C1=O)NCc1ccco1` was tested, and the inhibition was -4.2% (inactive).
For `O=S(=O)(CCCc1ccccc1)c1ncn[nH]1`, the inhibition was -3% (inactive).
For `CCC(C)[C@H](NC(=O)[C@@H]1CSC2c3ccccc3C(=O)N21)C(=O)NCC1CCCO1` (stereo partly specified), the inhibition was -11.5% (inactive).
For `CC(=O)/C=C(\C)NCCNc1c(F)c(F)c(CO)c(F)c1F`, the inhibition was -3.3% (inactive).
With `CCN(CCO)Cc1csc2ccc(Cl)cc12` the inhibition was -3.3% (inactive).
With `CCOC(=O)NC(=O)C(=CNc1cccc(OC)c1)C(=O)NC(=O)OCC` the inhibition was -7.5% (inactive).
In the case of `CCCCCOc1ccc(Cl)cc1CN1CCOCC1`, the inhibition is reported as -8.9% (inactive).
For `O=C(CN1C(=O)CSc2ccccc21)Nc1ccccc1C(=O)N1CCOCC1`, the inhibition was -0.4% (inactive).
With `CS(=O)(=O)N1CCN(C(=O)c2ccncc2)CC1` the inhibition was -7.1% (inactive).
`CCC1CCCCN1CCCNC(=O)c1ccc(CS(=O)(=O)c2ccccc2C)o1` (stereo unspecified) was tested, and the inhibition was -13.2% (inactive).
With `CCOC(=O)CC1(NC(=O)c2cc(COc3cncc(Cl)c3)on2)CCCCC1` the inhibition was 54.6% (active).
For `CCN(CC)CCCNC(=O)Cn1ncn2cccc2c1=O`, the inhibition was -3.9% (inactive).
With `Brc1ccc(C2Nc3cccc4cccc(c34)N2)o1` the inhibition was 80.6% (active).
In the case of `CCCCC(C(=O)OCC)C(N)Cc1ccc(F)cc1` (stereo unspecified), the inhibition is reported as 89.5% (active).
For `CC1CCN(C(=O)Cn2c(SCC(=O)Nc3nccs3)nc3ccccc32)CC1`, the inhibition was -1% (inactive).
In the case of `O=C(O)C1CCC(N2C(=O)C3CCCCC3C2=O)CC1` (stereo unspecified), the inhibition is reported as -12.2% (inactive).
With `CC(=O)c1cccc(NC(=O)c2ccc(OC3CSC3)cc2)c1` the inhibition was -7% (inactive).
`Cc1cc(N2CCOCC2)nc(SCc2ccc(Cl)cc2Cl)n1` was tested, and the inhibition was -4.6% (inactive).
With `CC(=O)N(C)c1ccc(NC(=S)Nc2cccc3ccccc23)cc1` the inhibition was -2.8% (inactive).
With `Cn1nc(C(C)(C)C)cc1NC(=O)Nc1ccc(Cl)cc1` the inhibition was 0% (inactive).
For `CC[C@H](C)[C@H](NC(N)=O)C(=O)OCC(=O)NCc1ccc(Cl)cc1`, the inhibition was -4.9% (inactive).
With `Cc1c(Cl)cccc1NC(=S)N=Nc1c(O)n(CN2CCOCC2)c2ccccc12` the inhibition was -0.8% (inactive).
`CC(C)(C)c1nc(S(=O)(=O)c2ccc(Cl)cc2)c(N2CCOCC2)o1` was tested, and the inhibition was -10.6% (inactive).
`CCOc1ccc(NC(=O)CN(c2ccc(C)cc2)S(=O)(=O)c2c(C)nn(C)c2C)cc1` was tested, and the inhibition was -8.4% (inactive).
For `O=C(O)CCCNc1cc(N2CCC3(CC2)OCCO3)c2noc3c2c1C(=O)c1ccccc1-3`, the inhibition was 75.6% (active).
`Cc1ccc(C(=O)N2CCN(S(=O)(=O)N3CCCCC3)CC2)cc1` was tested, and the inhibition was -11.4% (inactive).
With `Clc1ccc(-c2ccn[nH]2)cc1` the inhibition was -8.1% (inactive).
In the case of `CCOC(=O)CSc1nc2ccccc2c(=O)n1CC`, the inhibition is reported as 1.2% (inactive).
For `O=C(CN1C(=O)NC2(CCc3ccccc3C2)C1=O)Nc1ccc(F)cc1` (stereo unspecified), the inhibition was 2% (inactive).
For `CS(=O)(=O)N1CCc2cc(C(=O)NC3CC3)ccc21`, the inhibition was -10.8% (inactive).
`COc1ccc(C2CC(c3cccs3)=NN2C(=O)CSc2nncn2C)cc1OC` (stereo unspecified) was tested, and the inhibition was 7.7% (inactive).
In the case of `Cc1cc2ncc(Cl)nc2cc1C`, the inhibition is reported as 59.3% (active).
For `COc1ccc(C(=O)c2no[n+]([O-])c2C(=O)c2ccc(OC)cc2)cc1`, the inhibition was 7.8% (inactive).
With `CCCc1cc(-c2n[nH]c(=S)n2CC)cs1` the inhibition was -1.3% (inactive).
With `Cc1ccc(NC(=O)COC(=O)c2cc(-c3cccs3)nn2-c2ccccc2)cc1[N+](=O)[O-]` the inhibition was 74.9% (active).
In the case of `COc1cc(SC#N)ccc1N=Cc1c(C)[nH]n(-c2ccc(Cl)cc2)c1=O`, the inhibition is reported as 80.6% (active).
`COCCN(C(=O)COC(=O)c1cccc2ccccc12)c1c(N)n(Cc2ccccc2)c(=O)[nH]c1=O` was tested, and the inhibition was -10.3% (inactive).
In the case of `O=C(Nc1ccccc1)C1=C[C@@H](C2CCCCC2)C[C@@H](OCCCCO)O1`, the inhibition is reported as 2.1% (inactive).
With `O=C(N=C1SC2CS(=O)(=O)CC2N1Cc1ccccc1Cl)C1CC1` (stereo unspecified) the inhibition was -11.3% (inactive).
For `COc1ccc(OC)c2c1nc1n2CCS1`, the inhibition was -2.7% (inactive).
In the case of `NS(=O)(=O)c1cc(C(=O)OCC(=O)N2CCOCC2)ccc1Cl`, the inhibition is reported as -4% (inactive).
With `COc1ccc(NS(=O)(=O)c2ccc3c(c2)[C@H]2C=CC[C@H]2[C@@H](c2ccc(C(=O)O)cc2)N3)cc1` the inhibition was 4.5% (inactive).
For `CCCOc1ccc(CN2CCOCC2)cc1OC`, the inhibition was -8% (inactive).
In the case of `Cn1c(C(=O)NC2CCCCC2)cc2sccc21`, the inhibition is reported as -4.8% (inactive).
With `S=C(NCc1ccccc1Cl)NC1CCCC1` the inhibition was -7.7% (inactive).
`Cc1ccc(C)n1-c1ccc(-c2ccn[nH]2)cc1` was tested, and the inhibition was 50% (active).
With `CCOC(=O)c1sc2nc3c(SCC(=O)O)cc(C(=O)c4cc(F)ccc4O)cn3c(=O)c2c1C` the inhibition was 5.2% (inactive).
With `CCOC(=O)C(C(=O)NCC1CCCO1)C1CCCCC1` (stereo unspecified) the inhibition was -4.2% (inactive).
In the case of `COc1cc(/C=C(\C#N)C(=O)Nc2cccc(C(=O)O)c2)ccc1OCc1ccc(C)cc1`, the inhibition is reported as -1.7% (inactive).
`COc1cccc(C(=O)Nc2cccc(-c3ccc4nncn4n3)c2)c1OC` was tested, and the inhibition was -0.4% (inactive).
For `N/C(=N\N=C\c1ccco1)SC1CC(=O)N(c2ccccc2)C1=O` (stereo unspecified), the inhibition was -2.9% (inactive).
In the case of `CC1=NN(C(=O)Cn2ccc([N+](=O)[O-])n2)C(O)(C(F)(F)F)C1` (stereo unspecified), the inhibition is reported as -3.6% (inactive).
`CCCC(=O)NC(=S)Nc1ccccc1F` was tested, and the inhibition was -10.5% (inactive).
`COc1ccc(N2CCN(C(=O)c3ccc(COc4ccc5c(C)cc(=O)oc5c4)cc3)CC2)cc1` was tested, and the inhibition was 2.8% (inactive).
For `COC(=O)C1CCN(Cc2ccc(OCCCN3CCN(c4ccc([N+](=O)[O-])cc4)CC3)cc2)CC1`, the inhibition was 78.6% (active).
`CCOc1ccccc1-c1cc(C(=O)N/N=C/c2ccc(O)c(OC)c2)c2ccccc2n1` was tested, and the inhibition was 64.5% (active).
`CCOC(=O)C1CCN(C(=O)Nc2ccc3nc(C)c(C)nc3c2)CC1` was tested, and the inhibition was -2.2% (inactive).
`O=C(c1ccncc1)N1CCN(C(=O)c2ccncc2)CC1` was tested, and the inhibition was 67% (active).
With `COC(=O)C1=NN(C(=O)c2ccc(Br)cc2)C(O)(C(C)(C)C)C1` (stereo unspecified) the inhibition was -3.5% (inactive).
For `Cc1nc2ccccc2cc1C(=O)NCc1ccco1`, the inhibition was 1.1% (inactive).
With `CCOC(=O)C1=NN(C(=O)c2cccc(Br)c2)C(O)(C(C)(C)C)C1` (stereo unspecified) the inhibition was -3.2% (inactive).
`COc1ccc(N(C(=O)CNC(=O)c2ccco2)C(C(=O)NCC2CCCO2)c2ccccc2)cc1` (stereo unspecified) was tested, and the inhibition was -11.7% (inactive).
With `CCC(C)NCCOCCOc1ccc(Cl)c(C)c1C` (stereo unspecified) the inhibition was 76.9% (active).
With `COc1ccc(S(=O)(=O)N2CCc3ccccc32)cc1C(=O)OCc1c(C)noc1C` the inhibition was 1% (inactive).
With `CC(=O)Nc1cccc(NC(=O)c2c(-c3ccccc3Cl)noc2C)c1` the inhibition was -3.7% (inactive).
`c1ccn(-c2ccc(-c3ccn[nH]3)cc2)c1` was tested, and the inhibition was -5.9% (inactive).
With `CCc1cccc(NC(=O)C2CCCN(c3ncnc4c3nc3n4CCCCC3)C2)c1` (stereo unspecified) the inhibition was -6.4% (inactive).
`Cc1cccc(NC(=O)c2ccc(OC3CSC3)cc2)c1` was tested, and the inhibition was -5% (inactive).
In the case of `CC(C)C(OC(=O)c1cc2occc2n1C)C(=O)NCc1ccc2c(c1)OCO2` (stereo unspecified), the inhibition is reported as 3.8% (inactive).
`O=C(Nc1nccs1)c1ccc(S(=O)(=O)NCc2cccs2)cc1` was tested, and the inhibition was 84.4% (active).
`O=C1C=C(NCCNc2c(F)c(F)c(CO)c(F)c2F)CCC1` was tested, and the inhibition was 72.7% (active).
With `Cc1cc(C)cc(OCC(=O)N/N=C/c2ccncc2)c1` the inhibition was -10.7% (inactive).
